In PMC13494018:

B1: design_599_7ce25d4d-e004-4b84-a16f-baf856d943ab_1925_dldesign_0_cycle1_af2pred (protein)
chain: AQAVLDEAKKAADKAIALANQAIALAKTDLAAGKAKMEEALEELTEADYLADKAAKAGATEEAKKVRDKAKAAIDAARATIKAA
B2: design_599_7ce25d4d-e004-4b84-a16f-baf856d943ab_2060_dldesign_0_cycle1_af2pred (protein)
chain: SSLDKKIAEEALKTAREGRKKVEELVKAGKYEEALALAKELREKMLKVYEELVKEGGTIEGIQAAFSAAMLMESAESYAKTKLEAAK
B3: design_599_7ce25d4d-e004-4b84-a16f-baf856d943ab_2004_dldesign_0_cycle1_af2pred (protein)
chain: DARKKAAELFKEAGKLATEAAKASPEEGKKLAEEAVAKVKEAAKVLGRERIGENFIKQIVAGRKSREIAGYQLEARADAIAA
B4: design_600_24101276-ad9d-4944-b73e-53bb160363ad_591_dldesign_0_cycle1_af2pred (protein)
chain: AEAEYKKAKELLKKAKEALKKNPEEALKLAKEAVEAAKKAAEADPSLAPELGKYAQEALQIISEARFKIS
B5: design_599_7ce25d4d-e004-4b84-a16f-baf856d943ab_2071_dldesign_0_cycle1_af2pred (protein)
chain: GKAKEIAKKGAEELGKALGEEAKVDADIAAEQAEMQPTPELMAEAFKRGAKRIGEKTGKLEKAEEVAKKTVKAIKE
B6: design_600_24101276-ad9d-4944-b73e-53bb160363ad_105_dldesign_0_cycle1_af2pred (protein)
chain: GEEEEKKKKAVEKAKKALEQTKKAADKGTALDPSAKPEFDKIVKEAEKELKKAEEGDAETAKKAAKEAIEEAHKAYELRAEVEAKAIR
B7: design_599_7ce25d4d-e004-4b84-a16f-baf856d943ab_2014_dldesign_0_cycle1_af2pred (protein)
chain: AELKAKAAIARVEFQAENIIEAGKKNGKEAEKIVKAAEETVKKAKEEIEKDPERAWEIAEKYIRELQEKARELIEKA
B8: design_599_7ce25d4d-e004-4b84-a16f-baf856d943ab_1969_dldesign_0_cycle1_af2pred (protein)
chain: MKVEEEVKKTKKVAEEAIKRAEEERKKASPELKEETEEVIKKAKEYMEKAEKAVKEGDYEKAKEYAKKMATYASELIALVNAIKH
B9: design_600_24101276-ad9d-4944-b73e-53bb160363ad_551_dldesign_0_cycle1_af2pred (protein)
chain: GSSAANALADAQRKALKELQAVGKEAEKVSPEAAKKAAEYRDKLLDGETVEEVEAVKEEGLKEVTAMIEKAKAA
B10: design_599_7ce25d4d-e004-4b84-a16f-baf856d943ab_2233_dldesign_0_cycle1_af2pred (protein)
chain: SLVANIGQDIRSEAIAKAKLGGAEGAKEGAELAREAAVAFRKLGEASTPELKELAEKAAEIMERVSERLEEEAKRKAA
B11: design_599_7ce25d4d-e004-4b84-a16f-baf856d943ab_2320_dldesign_0_cycle1_af2pred (protein)
chain: SVKSRAESAYVTAAARHAKEKAAADPAYAELYGKVLFGFYDTLDDPSAAEETYALDPELAPKLLEEMEKVGKAAADAELAK
B12: design_600_24101276-ad9d-4944-b73e-53bb160363ad_146_dldesign_0_cycle1_af2pred (protein)
chain: SKIYKLYGELTVEILKEKAEEAVELAKEGKAEEAKKYLKEAYERAKARAERLKEIDPEAGKEALKAVEKTYKEYEKELEKAIKEN
B13: design_600_24101276-ad9d-4944-b73e-53bb160363ad_413_dldesign_0_cycle1_af2pred (protein)
chain: ITPEEAKKLMENIAEAAKDMATWNPAAAETIAKSATKRMESIGKKAGIEEEAKKYSEEVKKFAKEVKEKS
B14: design_599_7ce25d4d-e004-4b84-a16f-baf856d943ab_1823_dldesign_0_cycle1_af2pred (protein)
chain: NISEENKKLAAAEQAKFTAEAAIKKVKATTPEEAKKVAEEAIKRLEKLGKVGEEAAKVAKEEIAKLKATAEKVAA
B15: design_599_7ce25d4d-e004-4b84-a16f-baf856d943ab_1912_dldesign_0_cycle1_af2pred (protein)
chain: MEKLKELLEKTKELAKKGVEYAKKGDEEKARKYMLEARKYAEEAKKLDPEAGKEAAKIIQEAYEEMAEARFEVN
B16: design_600_24101276-ad9d-4944-b73e-53bb160363ad_124_dldesign_0_cycle1_af2pred (protein)
chain: NEMKKKAEELQKKARKLREVVKKGPKDAAEAKKAAEEAKKVAEEAEKAIEEDPSADPKTIAKLQRAAFSAEAAAKQLEKWL
B17: design_600_24101276-ad9d-4944-b73e-53bb160363ad_358_dldesign_0_cycle1_af2pred (protein)
chain: DALAAGIVAAMREDPARGAAAARNAALQYEDDPAAYEAVKAAALAAAAADPAVAAALAAAFDAAAKEVSA
B18: design_599_7ce25d4d-e004-4b84-a16f-baf856d943ab_1942_dldesign_0_cycle1_af2pred (protein)
chain: KEEIKKIAEEAIEKAENAKTKEQAAEAAKLAAEALKKVGAEKAAKRAEEVAKKAKEGSDSEVPELSKETLILAEQVLFAV
B19: design_599_7ce25d4d-e004-4b84-a16f-baf856d943ab_2019_dldesign_0_cycle1_af2pred (protein)
chain: GEELREKLLKEAEEAVKAAAADVPEMKDRLLAQMEKAKAAPLSKAPTELARLGSLLMAAAFATGSKTAEEAAEIAADAALKLK

Biological target: VTCN1, Q7Z7D3
Sequence (Q7Z7D3 whole entry): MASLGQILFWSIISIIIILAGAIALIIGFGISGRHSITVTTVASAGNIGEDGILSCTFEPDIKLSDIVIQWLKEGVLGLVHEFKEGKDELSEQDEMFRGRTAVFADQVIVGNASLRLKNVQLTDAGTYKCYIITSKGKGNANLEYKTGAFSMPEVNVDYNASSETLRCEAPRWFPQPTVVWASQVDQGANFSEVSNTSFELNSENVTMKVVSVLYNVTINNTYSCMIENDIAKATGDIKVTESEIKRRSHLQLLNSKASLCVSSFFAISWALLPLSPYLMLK

Binding in a display sort, inactive:
B1 not found
B2 not found
B3 not found
B4 not found
B5 not found
B6 not found
B7 not found
B8 not found
B9 not found
B10 not found
B11 not found
B12 not found
B13 not found
B14 not found
B15 not found
B16 not found
B17 not found
B18 not found
B19 not found
